# According to PubChem BioAssay (Tox21):
# Several values for one entry are separate records, joined by “and”; a condition that tells them apart may be missing. Equal values may be shown once. A number with no mark means an inactive call. Entries that show only a call come without a potency. Activity calls are given as the source filed them. The call rests on the fitted dose curve; in most records, active means well fitted inhibition curve with a large enough effect in the repeat runs (not every such curve was filed as active); inconclusive means weak or mixed curves; inactive means flat fitted curve, though single readings scatter.
# Biological target: Thyrotropin-releasing hormone receptor (Homo sapiens) (UniProt P34981)
# Sequence (P34981 whole entry, looked up): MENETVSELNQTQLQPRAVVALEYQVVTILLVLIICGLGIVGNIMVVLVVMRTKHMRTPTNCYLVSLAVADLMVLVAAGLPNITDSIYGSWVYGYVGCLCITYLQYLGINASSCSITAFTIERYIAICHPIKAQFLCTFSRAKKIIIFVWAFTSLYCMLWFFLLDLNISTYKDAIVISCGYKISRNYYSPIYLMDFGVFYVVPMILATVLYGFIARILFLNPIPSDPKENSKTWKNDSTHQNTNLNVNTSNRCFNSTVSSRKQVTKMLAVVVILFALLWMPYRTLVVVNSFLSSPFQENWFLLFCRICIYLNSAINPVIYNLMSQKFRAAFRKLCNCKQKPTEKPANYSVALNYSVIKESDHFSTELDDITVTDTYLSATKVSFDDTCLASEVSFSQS
# Test: qHTS assay to identify small molecule antagonists of the thyrotropin-releasing hormone receptor (TRHR) signaling pathway (AID 1346877)
# Details: TRHR-HEK293, TRH-induced calcium fluorescence, antagonist mode; series mostly up to 51.3 µM; activity, negative = inhibition: at the top concentration
# From the text: National Center for Advancing Translational Sciences [NCATS]
# NIH Chemical Genomics Center [NCGC]
# U.S. Environmental Protection Agency [EPA]
# National Institutes of Environmental Health Sciences [NIEHS]
# National Toxicology Program [NTP]
# U.S. Food and Drug Administration [FDA]
# Thyrotropin-releasing hormone (TRH) receptor (TRHR) is a G-protein-coupled receptor which binds the tripeptide thyrotropin releasing hormone. TRHR is found in the brain and, when bound by TRH, acts (through phospholipase C) to increase intracellular inositol trisphosphate. It plays a crucial role in the anterior pituitary where it controls the synthesis and secretion of thyroid stimulating hormone and prolactin. The TRHR-Hek293 assay is a cell-based assay, and it has the potential to screen G protein-coupled receptors. A compound/drug can either activate (agonist) or suppress (antagonist) GPCRs that can be monitored by levels of intracellular calcium. In this assay, the Tox21 10K compound library was screened to identify potential TRHR antagonists.
# Tox21 Assay Protocol Summary:
# The TRHR-Hek293 cells were dispensed at 1500cells/4uL/well in 1536-well black-clear bottom plates using a Multidrop dispenser. After the assay plates were incubated at a 37 C/5% CO2 incubator for 18 hours, 4 uL of Dye-Loading Solution was added to each well. The plates were incubated at 37 C for 2 hours. For agonist mode, 23 nL of compounds dissolved in DMSO, positive controls or DMSO only was transferred to the assay plate by a pin tool. The fluorescence intensity in the plates was measured using FDSS 7000EX kinetic plate reader for 3 min at 1 sec intervals. For antagonist mode, 23 nL of compounds dissolved in DMSO, positive controls or DMSO only was transferred to the assay plate by a pin tool. After 5 min incubation at room temperature, 1 uL of TRH was added on the top of the cell/compound mixtures to achieve a final agonist concentration of 1 nM. The fluorescence intensity in the plates was measured using FDSS 7000EX kinetic plate reader for 3 min at 1 sec intervals. Each test compound was measured at 15 concentrations and in triplicates.
# Potency means the concentration at half of the fitted maximal effect.
Compound,Potency,"activity, negative = inhibition [%]"
CCC/C=N/O,inactive,–
COP(=S)(OC)SCn1nnc2ccccc2c1=O,inactive,–
O=C1CCCO1,inactive,–
C=CC(Cl)CCl (stereo not given),inactive,–
S=c1[nH]c2ccccc2[nH]1,inactive,–
c1ccc(C2CO2)cc1 (stereo not given),inactive,–
C[C@]12CCC(=O)C=C1CC[C@@H]1[C@@H]2CC[C@@]2(C)[C@H]1CC[C@]2(C)O,inactive,–
CC(C)Nc1nc(Cl)nc(NC(C)C)n1,inactive,–
CC1(C)Cc2cccc(O)c2O1,inactive,–
CCCCCCCCCCCCCl,inactive,–
C[N+](C)(C)C,inactive,–
CCC1(c2ccc(N)cc2)CCC(=O)NC1=O (stereo not given),inactive,–
O=P(OCCCl)(OCCCl)OCCCl,inactive,–
NC(=O)CN1CCCC1=O,inactive,–
CCOP(=S)(OCC)OP(=S)(OCC)OCC,inactive,–
Nc1ccc2ccccc2c1,inactive,–
CC1(C)C(C(=O)OC(C#N)c2cccc(Oc3ccccc3)c2)C1(C)C (stereo not given),inactive,–
CCCCOCCOC(C)=O,inactive,–
O=C1C(Cl)=C(Cl)C(=O)c2ccccc21,21.4 µM (active) and 21.3 µM (active),–
CN(C)P(=O)(N(C)C)N(C)C,inactive,–

Compound,Potency,"activity, negative = inhibition [%]"
CC(C)Nc1ccc(Nc2ccccc2)cc1,inactive,–
CCOP(=O)(OCC)OCC,inactive,–
[CH3][Sn]([Cl])([Cl])[Cl],inactive,–
CC(C)(C#N)N=NC(C)(C)C#N,inactive,–
N#Cc1cccnc1,inactive,–
CCC[CH2][Sn]([Cl])([Cl])[CH2]CCC,inactive,–
CC(C)COC(=O)c1ccccc1C(=O)OCC(C)C,inactive,–
CC(C)(c1ccccc1)c1ccc(O)cc1,–,0.583
Clc1cccc(Cl)c1,inactive,–
CCCCCCCCCc1ccc(O)cc1,inactive,–
c1ccc2c(c1)Nc1ccccc1S2,inactive,–
COC(=O)Nc1nc2ccccc2[nH]1,inactive,–
CCN(CC)C(=O)C(C)Oc1cccc2ccccc12 (stereo not given),inactive,–
CCCCOCC1CO1 (stereo not given),inactive,–
O=[N+]([O-])/N=C1\NCCN1Cc1ccc(Cl)nc1,inactive,–
COc1ccc(CO)cc1,inactive,–
ClC(Cl)(Cl)Br,inactive,–
CCOC(=O)c1ccccc1N,inactive,–
CNC(=O)Oc1cccc2c1OC(C)(C)C2,inactive,–
CCCCSP(=O)(SCCCC)SCCCC,inactive,–
